pKd: −log10 of the molar value.

The target in the first test is T1, Hb (Drosophila melanogaster, UniProt P05084 225-364).
T1 sequence: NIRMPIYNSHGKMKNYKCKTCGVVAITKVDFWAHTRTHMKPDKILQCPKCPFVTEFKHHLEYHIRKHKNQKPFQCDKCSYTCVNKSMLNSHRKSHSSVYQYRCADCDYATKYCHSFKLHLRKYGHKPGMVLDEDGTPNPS
The test is described as follows: FP; 33 mM phosphate pH 7.0, 90 mM NaCl, 0.01% Tween 20, 0.1 mM DTT, 0.5% agarose; room temperature. The settings on record: tags: N-GST (pGEX-6P-1, kept); dsDNA, one strand shown.
Take AGTTATTTAGGC: the binding signal is 10.2 Kd / Kd of best base at the position. The same measure, in the same setting: the value for ACTTTTTTAGGC was 1.03 Kd / Kd of best base at the position; that for AGTTTTTTAGGG was 1.25 Kd / Kd of best base at the position.

Consider AGTTCTTTAGGC, for which the binding signal was 13.1 Kd / Kd of best base at the position.

Consider AGTTTTTAAGGC, for which the binding signal was 9.25 Kd / Kd of best base at the position.

The next test deals with T2, Hkb (Drosophila melanogaster, UniProt Q9VN10 181-296).
T2 sequence: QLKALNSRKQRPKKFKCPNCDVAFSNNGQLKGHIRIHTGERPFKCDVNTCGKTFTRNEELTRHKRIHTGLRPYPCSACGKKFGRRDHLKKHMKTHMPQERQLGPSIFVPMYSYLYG
The description is as above. The note with it: tags: N-GST (pGEX-6P-1, kept); dsDNA, one strand shown.
AAAGGGCGTGAT: the binding signal was 3.42 Kd / Kd of best base at the position. As to AACGGGCGTGAT, the binding signal is 16.2 Kd / Kd of best base at the position. Regarding AAGGGGCGGGAT, the binding signal is 85.9 Kd / Kd of best base at the position. With AAGGGGCGTGAG, the binding signal is 1.09 Kd / Kd of best base at the position. On the same count and under the same terms, the value for AAGTGGCGTGAT was 155 Kd / Kd of best base at the position; that for AATGGGCGTGAT was 1.81 Kd / Kd of best base at the position. Still for that read-out and setting: the value for AAGGTGCGTGAT was 62.2 Kd / Kd of best base at the position.

Take AAGGGGTGTGAT: the binding signal is 277 Kd / Kd of best base at the position. Take AAGGCGCGTGAT: the binding signal is 108 Kd / Kd of best base at the position. Same read-out and setting: the value for AAGGGGCGAGAT was 75.8 Kd / Kd of best base at the position; that for AAGGGGGGTGAT was 55.1 Kd / Kd of best base at the position; that for AAGGGGCGTGGT was 127 Kd / Kd of best base at the position. On to AAGGGGCGTAAT, for which the binding signal was 130 Kd / Kd of best base at the position.

Turning to AAGGGTCGTGAT, the binding signal is 116 Kd / Kd of best base at the position. Regarding AAGGGGCGTTAT, the binding signal is 124 Kd / Kd of best base at the position. Regarding AAGGGGCGTCAT, the binding signal was 134 Kd / Kd of best base at the position. For AAGGGGCGTGAT, the pKd is around 8.64.

For AAGGGGCGTGTT, the binding signal is 150 Kd / Kd of best base at the position. ACGGGGCGTGAT: the binding signal was 2.33 Kd / Kd of best base at the position.

With AAGGGGCATGAT, the binding signal was 318 Kd / Kd of best base at the position. Regarding AAGGGGCGTGAA, the binding signal was 2.74 Kd / Kd of best base at the position. As to GAGGGGCGTGAT, the binding signal was 3 Kd / Kd of best base at the position.

As for AAGGGGCGTGAC, the binding signal is 1.18 Kd / Kd of best base at the position. Still for that read-out and setting: the value for AAGCGGCGTGAT was 121 Kd / Kd of best base at the position.

For the sequence TAGGGGCGTGAT, the binding signal was 2.68 Kd / Kd of best base at the position. Still for that read-out and setting: the value for AAGGGGCGTGCT was 119 Kd / Kd of best base at the position; that for AAGGGGCTTGAT was 235 Kd / Kd of best base at the position. Still for that read-out and setting: the value for AAGGGACGTGAT was 86.7 Kd / Kd of best base at the position; that for AAGGAGCGTGAT was 52 Kd / Kd of best base at the position; that for CAGGGGCGTGAT was 6.48 Kd / Kd of best base at the position.

As to AAGAGGCGTGAT, the binding signal is 8.29 Kd / Kd of best base at the position. On the same count and under the same terms, the value for AAGGGGAGTGAT was 103 Kd / Kd of best base at the position; that for AAGGGGCGCGAT was 170 Kd / Kd of best base at the position. The same measure, in the same setting: the value for AGGGGGCGTGAT was 5.34 Kd / Kd of best base at the position. The same measure, in the same setting: the value for AAGGGCCGTGAT was 107 Kd / Kd of best base at the position.

These data come from PMC5913336, “True equilibrium measurement of transcription factor-DNA binding affinities using automated polarization microscopy”.
